# GALK inhibitor: qHTS Assay for Inhibitors of Human Galactokinase (GALK): NCGC Sytravon Library Screen. P51570. recombinant GALK, Kinase-Glo ATP luminescence, 1 h. Potency, µM (titrated, usually from 57.5 µM), for the others: top-dose activity, negative = inhibition, usual class: inhibitors. 44,000 tested, under 10 active. AID 1347072, 2019;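 further: plate controls were full GALK reaction for no effect and reaction lacking GALK for full effect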
#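 Reactions with and without enzyme served as controls. GALK at 5 nM phosphorylates 100 uM galactose using 35 uM ATP (HEPES pH 8.0, Mg2+) for 1 h at RT, with luminescence read 10 min after adding Kinase-Glo Plus.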
# B2AR arrestin ag: qHTS assay of beta-arrestin-biased ligands of beta2-adrenergic receptor: NCGC Sytravon Library Screen; HTLA Tango cells, beta-arrestin recruitment, luciferase luminescence, 18 h; Beta-2 adrenergic receptor (Homo sapiens), P07550; Potency, µM (series often up to 46.1 µM), actives largely listed as activators; 44,000 tested, under 10 active;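 further: potency means the concentration at half of the fitted maximal effect; 0% = DMSO and full agonism = EC100 isoproterenol or metaproterenol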
#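 Tango cells (recombinant beta2-AR, beta-arrestin, tTA-driven luciferase), 1500/well in DMEM 1% FBS, treated 18 h at 37 °C with compounds up to 46 µM; luciferin mix added, luminescence read after 15 min; %activity curves fitted and curve-classed.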
# GALC G270D act: A Novel Cell-Based Assay to Identify Small Molecules for B -Galactocerebrosidase; P54803; 145M-Twi-hGALC-G270D cells (Twitcher mouse brain line with human GALC G270D), HMU-beta-Gal fluorescence, 48 h; Potency, µM (titrated, usually from 57.5 µM), actives largely listed as activators; 45,000 compounds, 0.1% hits; AID 1159614, 2016; further: potency means the concentration at half of the fitted maximal effect; 0% is about no effect; nearly all actives have a fitted effect of over 65% in size
# Target sequence (P54803 whole entry G286D): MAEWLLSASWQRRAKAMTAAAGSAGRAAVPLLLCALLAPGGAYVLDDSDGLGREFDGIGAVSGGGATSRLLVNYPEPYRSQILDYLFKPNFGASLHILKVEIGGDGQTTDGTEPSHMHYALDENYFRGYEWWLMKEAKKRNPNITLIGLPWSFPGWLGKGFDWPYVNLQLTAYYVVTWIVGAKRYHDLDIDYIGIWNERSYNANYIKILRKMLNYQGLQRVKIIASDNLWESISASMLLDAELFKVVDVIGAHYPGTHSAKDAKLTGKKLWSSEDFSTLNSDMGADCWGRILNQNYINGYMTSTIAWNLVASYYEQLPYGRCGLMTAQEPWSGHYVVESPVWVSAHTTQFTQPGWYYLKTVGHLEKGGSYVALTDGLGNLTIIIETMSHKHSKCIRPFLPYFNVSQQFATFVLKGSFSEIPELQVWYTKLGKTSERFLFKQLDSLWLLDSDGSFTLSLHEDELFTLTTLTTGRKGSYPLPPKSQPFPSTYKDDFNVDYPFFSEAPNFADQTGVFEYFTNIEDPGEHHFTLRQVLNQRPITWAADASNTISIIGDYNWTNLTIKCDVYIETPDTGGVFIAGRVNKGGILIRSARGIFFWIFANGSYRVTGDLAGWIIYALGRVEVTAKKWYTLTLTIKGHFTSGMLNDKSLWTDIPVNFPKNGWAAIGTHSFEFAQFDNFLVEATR
#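 Fluorogenic HMU-b-Gal hydrolysis (0.1 mM final, pH 5.2 citrate-phosphate with 1 mg/mL sodium taurocholate; carbonate stop buffer) measures mutant GALC activity after compound treatment of live 145M-Twi Twitcher brain cells stably carrying human GALC-G270D, with wild-type GALC line alongside; activation sought.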
# PTAP-TSG101 blk: qHTS Validation Assay for Inhibitors of HIV-1 Budding by Blocking the Interaction of PTAP/TSG101: Sytravon Library Screen | Tumor susceptibility gene 101 protein (Homo sapiens), Q99816 | Fluorescence polarization, FITC-PTAP peptide/Tsg101, 20 min | Potency, µM (highest dose often 115 µM), usual class: inhibitors | 44,000 tested, under 10 active; further: potency means the concentration at half of the fitted maximal effect; 0% is about no effect
#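 The Tsg101 binding domain, at 10 uM final, is mixed with compound and a FITC peptide bearing the PTAP motif (50 nM final). After 20 min at r.t., polarization is measured; actives defined by CRC class, efficacy cut-off 60% inhibition.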
# FH mod: Identification of activators of human fumarate hydratase by quantitative high-throughput screening; Fumarate hydratase, mitochondrial (Homo sapiens), P07954; FH coupled MDH/diaphorase resazurin fluorescence, 15 min; Potency, µM (top dose mostly 79.9 µM), for the others: at the top dose activity change, negative = inhibition, most hits filed as inhibitors; 54,000 compounds, 0.22% hits; further: potency means the concentration at half of the fitted maximal effect; on the % scale 0 is the no-effect control and ±100 the full control effect; the screen sought activators but most active calls are inhibition curves; nearly all actives have a fitted effect of over 45% in size
# NTMT1 inhibitor: Primary qHTS for Inhibitors of N-terminal methyltransferase 1 (NTMT1): MTaseGlo Assay; N-terminal Xaa-Pro-Lys N-methyltransferase 1 (Homo sapiens), Q9BV86; NTMT1 MTase-Glo SAH luminescence, purified enzyme; Potency, µM (titrated, usually from 114 µM), for inactives: top-dose activity change, negative = inhibition, most hits filed as inhibitors; 59,000 compounds, 2.5% hits;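 further: potency means the concentration at half of the fitted maximal effect; plate controls were DMSO vehicle for no effect and no enzyme for full effect; nearly all actives have a fitted effect of over 65% in size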
# The depositor's hits bear a star; i = inactive; ? = inconclusive; / = no result shown; ! = not active in a repeat; [ ] = remark or other dose. This excerpt belongs to a sample that is enriched for hits. The call rests on the fitted dose curve; in most records, active means well fitted curve in the direction sought with a large enough effect; inconclusive means small, poorly fitted or top-dose-only effect, or another doubt; inactive means no such curve, though single readings can be large; an effect the other way counts as inactive or inconclusive.
SMILES,GALK inhibitor,B2AR arrestin ag,GALC G270D act,PTAP-TSG101 blk,FH mod,NTMT1 inhibitor
CCc1cc2c(cc1CC)CC(NCC(O)c1ccc(O)c3[nH]c(=O)ccc13)C2 (stereo unspecified),/,/,/,/,-5%,3%[57.5 µM]
C[N+](C)(C)CC[N+]1(C)Cc2c(Cl)c(Cl)c(Cl)c(Cl)c2C1,/,/,i,/,-8%[53.3 µM],7.9µM*
CN1CCN(S(=O)(=O)c2ccc(-c3cnc(N)c(C(=O)Nc4cccnc4)n3)cc2)CC1,/,/,/,/,11%[53.3 µM],15%[29.8 µM]
O=C(O)c1c(Cl)c(Cl)c(Cl)c(Cl)c1-c1c2cc(I)c(=O)c(I)c-2oc2c(I)c(O)c(I)cc12,/,/,/,/,?,3.5µM*
COc1nc2sc(C(=O)NC3CC3)c(N)c2c(C)c1Cl,/,/,/,/,-7%,21%[57.5 µM]
COc1ccc(OC)c(CNC(=O)Nc2cn(CC(C)C)c(=O)c3ccccc23)c1,-2%,i,i,i,32µM*[activator],-1%
O=c1cc(-c2ccccc2)c2ccc3c(c2o1)CN(Cc1ccccc1)CO3,0%,i,i,i,2%,-10%
Nc1ccccc1CNc1ccc(S(=O)(=O)Nc2nccs2)cc1,/,/,/,/,/,38%
CC(C)[N+](C)(C)CC(O)COc1cccc2ccccc12 (stereo unspecified),/,/,i,/,-1%[53.3 µM],8.9µM*
CCOc1ccc(-c2nc(-c3cccc4c3CCC4NCCO)no2)cc1OCC (stereo unspecified),/,/,/,/,3%,5%[57.5 µM]
CN(C)c1ccc(C(CNS(=O)(=O)c2ccc(F)cc2)N2CCCC2)cc1 (stereo unspecified),4%,i,i,i,-20%,89µM*
O=C1NC(=O)C(c2cnc3ccccn23)=C1c1cn2c3c(cc(F)cc13)CN(C(=O)N1CCCCC1)CC2,/,/,/,/,-9%,27µM*!
S=c1nc[nH]c2nc[nH]c12,/,/,i,/,-8%[53.3 µM],25µM*!
CC(=O)Nc1sc2c(c1-c1ccc3nsnc3c1)CCNC2,/,/,/,/,/,7%
NS(=O)(=O)Oc1ccc2c3c(c(=O)oc2c1)CCCCC3,/,/,/,/,/,28µM*
Nc1c(S(=O)(=O)O)cc(Nc2ccc(Nc3nc(Cl)nc(Nc4ccc(S(=O)(=O)O)cc4)n3)c(S(=O)(=O)O)c2)c2c1C(=O)c1ccccc1C2=O,/,/,/,/,5µM*,/
O=S(=O)(Nc1cc(F)ccc1F)c1ccc2[nH]c3c(c2c1)CCCCC3,-2%,i,i,i,?,?
O=C(O)Cc1cccc(OCCCN(Cc2cccc(C(F)(F)F)c2Cl)CC(c2ccccc2)c2ccccc2)c1,/,/,/,/,-19%[53.3 µM],40µM*
NC(=O)c1cccc2[nH]c(-c3ccc(C4CCCN4)cc3F)nc12 (stereo unspecified),/,/,/,/,1%,-3%[57.5 µM]
O=C(O)C1=CC(=C(c2ccc(O)c(C(=O)O)c2)c2ccc(O)c(C(=O)O)c2)C=CC1=O,/,/,/,/,16µM*,/
CCN1C(=O)c2cccc3c(S(=O)(=O)Nc4ccc(O)c(C(=O)O)c4)ccc1c23,6%,i,i,i,32µM*,-15%
Cc1ccc(C)c(Cn2c(=O)n(CCCCC(=O)NCc3ccccc3Cl)c(=O)c3ccccc32)c1,7%,i,i,i,?,79µM*
O=C1c2ccccc2-[n+]2ccc3c([nH]c4ccccc43)c21,/,/,/,/,6.9µM*,45µM*
COc1ccccc1NC(=O)c1c(NCc2ccc(C)o2)sc2c1CCCCC2,2%,i,i,i,-20%,28µM*
COc1c(Nc2ncc(Cl)c(N[C@H]3[C@H](C(N)=O)[C@@H]4C=C[C@@H]3C4)n2)ccc2c1CCC(N1CCOCC1)CC2 (stereo partly specified),/,/,/,/,-21%,?
SMILES,GALK inhibitor,B2AR arrestin ag,GALC G270D act,PTAP-TSG101 blk,FH mod,NTMT1 inhibitor
N[C@@H](CC(=O)Nc1ccc(Oc2cc(F)c(F)cc2Br)cc1)C(=O)O,/,/,/,/,?,2%[57.5 µM]
OCC(CO)(CO)NCC(O)Cn1c2ccc(Cl)cc2c2cc(Cl)ccc21 (stereo unspecified),/,/,/,/,-14%,22µM*
Nc1nc(SCc2ccc([N+](=O)[O-])cc2)c2ncn([C@@H]3O[C@H](CO)C(O)[C@H]3O)c2n1 (stereo partly specified),/,/,/,/,-11%[53.3 µM],/
Cc1ccc(NC(=O)CN2C(=O)N/C(=C\c3cccn3-c3ccc(C(=O)O)cc3)C2=O)cc1,/,/,/,/,/,6%
C#C[C@]1(O)CC[C@H]2[C@@H]3[C@H](C)CC4=C(CCC(=O)C4)[C@H]3CC[C@@]21C,/,/,i,/,-1%[53.3 µM],25µM*!
COC(=O)c1c(NC(=O)CCCOc2ccc(C)cc2)sc2c1CCCC2,-1%,i,i,i,27%,-6%
Cn1nc(-c2ccc(C(F)(F)F)cc2)nc2c(=O)n(C)c(=O)nc1-2,/,/,/,/,4µM*,-3%[57.5 µM]
CCCOc1ccccc1C(=O)Nc1nc2c(s1)CCCC2,4%,i,i,i,-15%,79µM*
Cc1ccc(NCc2cccn2-c2nnc(N3CCC(C(=O)NC(C)C)CC3)s2)cc1,-2%,i,i,i,-8%,89µM*
FC(F)(F)c1cccc(-c2nc(NCc3ccc(-c4cccnc4)cc3)c3ccccc3n2)c1,/,/,/,/,/,-1%
Cc1c(-c2ccc(Cl)cc2)c(=O)oc2c(CN3CCN(C)CC3)c(O)ccc12,0%,i,i,i,-10%,-2%
Cc1ccc(NC(=O)N2CCN(c3ccc(Cl)c(Cl)c3)CC2)cc1,2%,i,i,i,-27%,1%
O=C(O)CCc1cccc(O[C@@H]2O[C@H](CO)[C@@H](O)[C@H](O)[C@H]2O)c1O,/,/,/,/,-1%[53.3 µM],2%[29.8 µM]
CCOC(=O)c1[nH]c2c(c1C)C(=S)CC(c1ccco1)C2 (stereo unspecified),/,/,/,/,/,40µM*
C=C/C=C/[C@@H]1OC[C@H](/C=C/C=C/C)[C@H]1O,/,/,/,/,10%,7%

# High-throughput results (PubChem)
